HP1b chromo inh – inhibitors of HP1-beta chromodomain binding to methylated histone tails | P83916 | AlphaScreen HP1-beta / biotin-H3K9me3 peptide binding | Potency, µM (highest dose often 114 µM), for inactives: top-dose activity change, negative = inhibition, most hits filed as inhibitors | hit rate 0.56% among 390,000 | AID 540317; further: nearly all actives have a fitted effect of over 70% in size
Target sequence (P83916 whole entry, looked up): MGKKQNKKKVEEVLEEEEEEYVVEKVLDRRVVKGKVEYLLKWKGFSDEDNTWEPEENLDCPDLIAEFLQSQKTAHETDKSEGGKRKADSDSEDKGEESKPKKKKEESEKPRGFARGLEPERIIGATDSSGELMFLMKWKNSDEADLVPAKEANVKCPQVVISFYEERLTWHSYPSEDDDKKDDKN
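Compound inhibition of the preformed complex between 50 nM HP1-beta and 50 nM biotinylated H3K9me3 peptide was read by AlphaScreen. Buffer was PBS pH 7.4 with 0.01% Tween-20. Incubations ran 30 min at room temperature, with 10 ug/mL donor/acceptor beads.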
GLS inh – inhibitors of human glutaminase (GLS); GLS enzymatic activity, qHTS titration; hit rate 0.21% among 410,000; O94925; Potency, µM (highest dose often 45.5 µM), without a hit: top-dose activity change, negative = inhibition, most hits filed as inhibitors; further: on the % scale 0 is the no-effect control and ±100 the full control effect
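Read-out is an Amplex red fluorescence increase coupled through glutamate oxidase and HRP, measured before and after 30 min room-temperature incubation. hKGA is in 45 mM KH2PO4 (pH 8.2) with 0.02% Tween-20; glutamine added as 1mM solution.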
G9a inh – blocks human histone lysine methyltransferase G9a. Potency, µM (titrated, usually from 102 µM), inactives show at the highest dose activity, negative = inhibition, most hits filed as inhibitors. Q96KQ7. AID 504332. G9a H3K9 monomethylation, AlphaScreen, 2 h. hit rate 8.8% among 350,000; further: on the % scale 0 is the no-effect control and ±100 the full control effect; nearly all actives have a fitted effect of over 75% in size
Target sequence (Q96KQ7 913-1193 limits assumed): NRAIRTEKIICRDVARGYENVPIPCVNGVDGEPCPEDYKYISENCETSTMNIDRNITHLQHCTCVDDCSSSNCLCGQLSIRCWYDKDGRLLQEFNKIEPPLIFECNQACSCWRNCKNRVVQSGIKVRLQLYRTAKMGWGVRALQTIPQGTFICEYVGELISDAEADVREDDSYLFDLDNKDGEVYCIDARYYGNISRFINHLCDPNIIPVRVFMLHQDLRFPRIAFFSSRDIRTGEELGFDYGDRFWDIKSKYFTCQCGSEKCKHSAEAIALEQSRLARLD
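G9a (20 nM) was preincubated 15 min with compound, then reacted 2 h at room temperature with 500 nM biotin-H3K9 peptide and 20 µM SAM. Monomethyl-H3K9 detected by AlphaScreen using anti-H3K9me1 antibody.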
BAZ2B block – BAZ2B (human) inhibition; hit rate 4.4% among 360,000; Q9UIF8; Potency, µM (doses to about 114 µM), for inactives: top-dose activity change, negative = inhibition, usual class: inhibitors; AlphaScreen BAZ2B-H3K14Ac peptide displacement; further: on the % scale 0 is the no-effect control and ±100 the full control effect; nearly all actives have a fitted effect of over 60% in size
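Compounds, titrated to a top concentration of 110 uM, were incubated 30 min at room temperature with preformed BAZ2B/acetyl-K14 H3 peptide complex (50 nM each). Proximity signal was measured by AlphaScreen after 20 min with beads.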
JMJD2A Tudor – inhibitors of human JMJD2A Tudor domain | O75164 | AlphaScreen JMJD2A-Tudor / H3K4me3 peptide binding | Potency, µM (top dose mostly 114 µM), for the others: top-dose activity change, negative = inhibition, usual class: inhibitors | hit rate 4.4% among 390,000; further: on the % scale 0 is the no-effect control and ±100 the full control effect; nearly all actives have a fitted effect of over 50% in size
* = called active by the depositor; ? = inconclusive; / = not tested or not shown; [ ] = another dose, or the depositor's remark. Sampled rows, rich in hits. Any-hit rate of the full collection: about 10%. The call rests on the fitted dose curve; in most records, active means well fitted curve in the direction sought with a large enough effect; inconclusive means small, poorly fitted or top-dose-only effect, or another doubt; inactive means no such curve, though single readings can be large; an effect the other way counts as inactive or inconclusive. Potency means the concentration at half of the fitted maximal effect.

SMILES | HP1b chromo inh | GLS inh | G9a inh | BAZ2B block | JMJD2A Tudor
Cc1occc1C(=O)Nc1ccc(S(=O)(=O)N2CCN(C)CC2)cc1 | 23% | 0% | 56µM* | 4% | -19%
O=C1NC[C@@H](CCCCN2CCN(CCc3ccc(O)cc3)C(=O)C2=O)N(CCc2ccc(O)cc2)C1=O | / | -6% | / | / | /
COc1cc(/C=N/Nc2ccc(Cl)c(C(=O)O)c2)ccc1OCC(=O)N1C(C)CCCC1C (stereo unspecified) | 28% | ? | 50µM* | -23% | -11%
CN(c1ccccc1C(=O)O)S(=O)(=O)c1ccc2[nH]c(=O)oc2c1 | 23% | 2% | 1%[12.7 µM] | 0% | -12%
C[C@H](NC(=O)OCc1ccccc1)c1nnc([C@H](Cc2ccccc2)NC(=O)OC(C)(C)C)o1 | 29% | 0% | 22%[59 µM] | -4% | -15%
O=[N+]([O-])c1cccc(-c2ccc(C(=S)N3CCOCC3)o2)c1 | ? | 1% | / | 28µM* | 45µM*
Nc1nnnn1-c1ccccc1 | / | -4% | / | / | /
O=C(NCCc1ccccc1)c1ccc2c(c1)CCN2S(=O)(=O)c1ccccc1 | 42% | 8% | -5%[59 µM] | 0% | -3%
O=S1(=O)C=C(SCCN2CCCCC2)c2ccccc21 | 37% | 1% | 50µM* | -8% | 13%
Cc1cc(C(=O)CCC(=O)N(C)CC2COc3ccccc3O2)c(C)s1 (stereo unspecified) | / | 2% | / | / | /
Oc1cc2c(cc1O)[C@H]1c3ccc(O)c(O)c3OC[C@@]1(O)C2 | ? | ? | -147%[12.7 µM] | 35µM* | 1.3µM*
CC(C)c1nnc(SCC(=O)NCCC2=CCCCC2)n1N | ? | 4% | 8.9µM* | 4% | -14%
Cc1ccc(S(=O)(=O)N/N=C2/CC(c3ccccc3)Oc3ccccc32)cc1[N+](=O)[O-] (stereo unspecified) | -12% | 23% | 40µM* | ? | -30%
CCOc1ccc(-c2nnc(SCC(=O)Nc3ccc4c(c3)c3ccccc3n4CC)n2N)cc1 | 2% | -4% | ? | 71µM* | ?
NNc1nc(Nc2ccccc2)nc(Nc2ccccc2)n1 | 40% | -7% | 35% | 22µM* | -29%
O=c1c2ccccc2nc(COc2ccccc2)n1/N=C/c1cc([N+](=O)[O-])ccc1O | 13% | 18% | -6% | -4% | -28%
Cc1ccc(NS(=O)(=O)c2cc3c(cc2-c2ccsc2)NC(=O)CO3)cc1C | / | / | / | / | -29%
CCN(CC)C1=N/C(=C\c2ccco2)C(=O)N1c1ccccc1 | 1% | 30% | 28µM* | ? | -21%
COc1ccc(OCC(=O)N2CCN(S(=O)(=O)c3ccc4c(c3)OCCO4)CC2)cc1 | / | 3% | / | / | /
CCOCCCNC(=S)N1CCN(CC)CC1 | ? | -1% | 22µM* | 50µM* | 25µM*
O=C(c1cc(S(=O)(=O)Nc2ccccc2F)c(Cl)cc1Cl)N1CCN(CCO)CC1 | 26% | 0% | ? | 0% | -8%
Cc1cccc(C)c1NC(=O)Nc1cccs1 | 7% | 12% | 50µM* | -3% | -8%
COc1ccc2c(C)cc(SCC(=O)c3ccc4c(c3)OCO4)nc2c1 | 54% | 2% | -49% | -29% | -5%
COC(=O)/C(C#N)=C/c1c(N2CCN(C)CC2)nc2ccccn2c1=O | 8% | 2% | -13%[2.33 µM] | 3% | -4%
CC(=O)Nc1ccc(S(=O)(=O)Oc2ccc(C(=S)N3CCC(O)CC3)cc2)cc1 | -11% | -12% | 18µM* | -6% | -10%
SMILES | HP1b chromo inh | GLS inh | G9a inh | BAZ2B block | JMJD2A Tudor
O=C(OCc1cccc(F)c1)c1cc2ccccc2cc1O | 162% | -9% | 16%[0.501 µM] | 126% | 141%
COc1ccccc1CN1CCNC(=O)C1CC(=O)NCCCN1CCOCC1 (stereo unspecified) | / | -2% | / | / | /
Cc1ncc2c(c1OC(=O)c1ccccc1)COC(C)(C)OC2 | 29% | -1% | 5% | 4% | -9%
O=C(c1cnccn1)N1CCC2(CC1)CCN(c1ncccn1)CC2 | / | / | -8%[12.7 µM] | / | /
CC(NC(=O)COC(=O)/C(=C/c1cccs1)c1cccs1)c1ccccc1 (stereo unspecified) | 15% | -4% | -20%[59 µM] | ? | -34%
Cc1ccc(S(=O)(=O)NN=C2CCC(C(C)(C)C)CC2)cc1[N+](=O)[O-] (stereo unspecified) | 34% | 6% | 35µM* | -2% | -15%[57.1 µM]
CCCCC1Cc2[nH]c(=S)[nH]c(=O)c2C(c2ccc(Cl)cc2)O1 (stereo unspecified) | / | 0% | / | / | /
CN1CCc2c(sc(/N=C/c3c[nH]c4ccccc34)c2C(N)=O)C1 | -27% | ? | 45µM* | -28% | ?
Cc1ccc(-c2csc(NS(=O)(=O)c3cccc(F)c3)n2)o1 | -32% | ? | / | / | 56µM*
CC(C)NS(=O)(=O)c1ccc2nc(NC(=O)c3cncc(Br)c3)sc2c1 | 17%[57 µM] | 1% | ? | 0% | -29%
Cc1cccc(NC(=O)CN2CCCCCC2)c1 | 50µM* | 6% | 14µM* | ? | 20µM*
CCC1Sc2ccc(S(=O)(=O)CCC(=O)Nc3cccc(Br)c3)cc2NC1=O (stereo unspecified) | ? | 0% | -6%[59 µM] | ? | 25µM*
CC(=O)Nc1ccc(S(=O)(=O)N2CCC(N3CCCCCC3)CC2)cc1 | ? | -2% | 40µM* | -30% | 20µM*
NCCCN(Cc1ccccc1)c1ccc(Br)cn1 | 25% | / | / | / | -20%
OCCCNCc1ccc(N(c2ccccc2)c2ccccc2)cc1 | 71µM* | -7% | 13µM* | 56µM* | 40µM*
O=C(NCCc1ccccc1)C1(c2cccs2)CCOCC1 | 7% | 1% | -2%[59 µM] | -12% | -13%
O=S(=O)([O-])CCC[n+]1ccc(Oc2ccccc2)cc1 | 35% | -7% | 28µM* | -38% | 11%
Nc1ccccc1N=Cc1ccc(-c2cccc(Cl)c2)o1 | 10% | 12% | ? | -25% | -22%
COc1ccccc1N1CCN(C(=O)CCCN2C(=O)c3cccc4cccc(c34)C2=O)CC1 | -1% | -1% | ? | -10% | -34%
Cc1ccc(C)c(OCCSc2nc3ccccc3n2CC(=O)N2CCOCC2)c1 | 22% | 3% | ? | ? | -30%
O=C(Nc1ccccc1)Nc1cnccn1 | 23% | 6% | 51% | -14% | -1%
O=C(CCn1c(=O)sc2ccccc21)Nc1cccnc1 | 11% | 2% | -5%[59 µM] | 3% | -8%
O=C(O)/C=C/C(=O)Nc1ccc(-n2ccc(C(F)(F)F)n2)cc1 | 31% | 3% | 45µM* | -2% | -17%
CCOCCc1nn2c(=O)cc(COC(=O)c3ccccc3Br)nc2s1 | 30% | 16% | 11%[59 µM] | -22% | -14%
